Where “and” joins values, the source holds several entries; their conditions need not be identical. Equal entries are not always repeated. Among all 5,500 compounds or so, about 2,000 (36%) were called active. Not shown: some 18% with an inconclusive outcome. Rule as the data show it: active = normalized growth mostly below about 0.91 (no sharp cut-off); inconclusive = no clear call, values can overlap the other calls; inactive = mostly above about 0.92. The list shows a part of the results.
Assay: chemical genetic growth profiling, strain panel (AID 1159580);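 also: tested at 20 µM; growth read once vehicle control cultures reached saturation at 30 °C; 1 = growth at the plate median or of vehicle wells; lower values mean less growth of the strain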
Conditions: S. cerevisiae deletion strains, growth OD

Measured: normalized growth

CC1CCc2cc(F)cc3c(=O)c(C(=O)O)cn1c23 (configuration not stated)
inactive: locus YAL013W, strain DEP1, hits give low values 0.985 | locus YAL021C, strain ccr4, hits give low values 0.967 | locus YAL026C, strain drs2, hits give low values 0.981 | locus YAL030W, strain snc1, hits give low values 0.989 | locus YBL061C, strain skt5, hits give low values 0.985 | locus YBR009C, strain hhf1, hits give low values 0.987 | locus YBR021W, strain FUR4, hits give low values 0.943 | locus YBR023C, strain chs3, hits give low values 0.975 | locus YBR171W, strain sec66, hits give low values 0.979 | locus YBR229C, strain ROT2, hits give low values 0.98 | locus YBR231C, strain swc5, hits give low values 0.997 | locus YBR279W, strain paf1, hits give low values 0.985 | locus YCL011C, strain gbp2, hits give low values 0.988 | locus YCL016C, strain dcc1, hits give low values 0.977 | locus YCL029C, strain bik1, hits give low values 0.925 | locus YCL061C, strain MRC1, hits give low values 0.989 | locus YCL069W, strain vba3, hits give low values 0.992 | locus YCR088W, strain abp1, hits give low values 0.999 | locus YDL005C, strain med2, hits give low values 0.995 | locus YDL035C, strain GPR1, hits give low values 1 | locus YDL040C, strain nat1, hits give low values 0.999 | locus YDL074C, strain BRE1, hits give low values 0.972 | locus YDL101C, strain DUN1, hits give low values 0.974 | locus YDL134C, strain PPH21, hits give low values 0.975 | locus YDL185W, strain tfp1, hits give low values 0.981 | locus YDL192W, strain arf1, hits give low values 0.967 | locus YDR001C, strain nth1, hits give low values 0.992 | locus YDR069C, strain doa4, hits give low values 1 | locus YDR101C, strain arx1, hits give low values 0.962 | locus YDR137W, strain rgp1, hits give low values 0.942 | locus YDR150W, strain NUM1, hits give low values 0.981 | locus YDR159W, strain sac3, hits give low values 1.01 | locus YDR162C, strain NBP2, hits give low values 0.991 | locus YDR195W, strain ref2 0.99 | locus YDR297W, strain sur2, hits give low values 0.997 | locus YDR318W, strain mcm21, hits give low values 0.97 | locus YDR334W, strain swr1, hits give low values 0.986 | locus YDR335W, strain msn5, hits give low values 0.991 | locus YDR388W, hits give low values 0.952 | locus YDR392W, strain spt3, hits give low values 0.941 | locus YDR502C, strain sam2, hits give low values 0.984 | locus YEL003W, strain gim4, hits give low values 1 | locus YEL037C, strain rad23, hits give low values 0.993 | locus YEL061C, strain CIN8 (second series), hits give low values 0.993 | locus YEL061C, strain CIN8, hits give low values 0.985 | locus YER015W, strain faa2, hits give low values 0.982 | locus YER016W, strain bim1, hits give low values 1 | locus YER110C, hits give low values 0.976 | locus YER111C, strain swi4, hits give low values 0.984 | locus YER155C, strain BEM2 (second series), hits give low values 0.994 | locus YER155C, strain BEM2, hits give low values 0.975 | locus YER167W, strain BCK2, hits give low values 0.988 | locus YFR010W, strain ubp6, hits give low values 0.984 | locus YGL078C, strain dbp3, hits give low values 0.969 | locus YGL086W, strain mad1, hits give low values 0.987 | locus YGL167C, strain pmr1, hits give low values 0.993 | locus YGL173C, strain kem1, hits give low values 0.991 | locus YGL227W, strain vid30, hits give low values 0.985 | locus YGL240W, strain doc1, hits give low values 0.991 | locus YGL248W, strain PDE1, hits give low values 0.984 | locus YGL253W, strain hxk2, hits give low values 0.995 | locus YGR078C, strain PAC10, hits give low values 0.974 | locus YGR135W, strain pre9, hits give low values 0.974 | locus YGR229C, strain SMI1, hits give low values 1.01 | locus YGR252W, strain gcn5, hits give low values 1.04 | locus YHR013C, strain ard1, hits give low values 0.965 | locus YHR027C, strain rpn1, hits give low values 0.985 | locus YHR030C, strain SLT2, hits give low values 0.982 and 0.978 | locus YHR079C, strain IRE1 (second series), hits give low values 0.955 | locus YHR079C, strain IRE1, hits give low values 0.988 | locus YHR094C, strain hxt1, hits give low values 0.983 | locus YHR129C, strain ARP1, hits give low values 0.977 | locus YHR142W, strain chs7, hits give low values 0.981 | locus YHR200W, strain rpn10, hits give low values 0.969 | locus YIL066C, strain RNR3, hits give low values 0.974 | locus YIL073C, strain SPO22, hits give low values 0.991 | locus YIL125W, strain kgd1, hits give low values 0.985 | locus YIR030C, strain dcg1, hits give low values 0.972 | locus YJL092W, strain hpr5, hits give low values 0.988 | locus YJL095W, strain BCK1 (second series), hits give low values 0.989 | locus YJL095W, strain BCK1, hits give low values 0.948 and 0.982 | locus YJL115W, strain asf1, hits give low values 0.983 | locus YJL129C, strain trk1, hits give low values 1 | locus YJL134W, strain LCB3, hits give low values 0.984 | locus YJL154C, strain vps35, hits give low values 0.991 | locus YJL164C, strain tpk1, hits give low values 0.988 | locus YJL166W, strain qcr8, hits give low values 0.981 | locus YJL168C, strain set2, hits give low values 0.967 | locus YJL187C, strain SWE1 (second series), hits give low values 0.954 | locus YJL187C, strain SWE1, hits give low values 0.989 | locus YJR043C, strain POL32, hits give low values 0.979 | locus YJR066W, strain TOR1, hits give low values 0.897

Source: PubChem BioAssay AID1159580 (chemical genetic matrix, 2015)
